Screening results (PubChem)
The list is not random: actives were taken first. Their share in the collection is about 1.3%.
LRH-1 inv ag: suppresses constitutive activity of human LRH-1; HEK293T StAR-luciferase reporter, LRH-1 transfected, 24 h; O00482; inhibition, % at 3.6 µM; AID 602396; actives 0.13% (n = 360,000);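 active = inhibition above the mean inhibition of all tested compounds plus 3 SD, cut at about 73% in these data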
COUP-TFII inh: NR2F2 (human) inhibition, primary screen. P24468. HEK293T NGFI-A luciferase reporter, luminescence. inhibition, % at 8.6 µM. actives 0.7% (n = 370,000). AID 686940;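 active = inhibition above a per-plate cutoff, mean inhibition of test wells between control levels plus 3 SD, cut at about 38% in these data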;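 also: cells cotransfected with COUP-TFII expression vector driving the NGFI-A reporter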
NCOA2 inhibitor: inhibits human steroid receptor coactivator 2; Q15596; HEK293 GAL4-SRC2 luciferase reporter, luminescence; inhibition, % at 9 µM; actives 0.17% (n = 370,000);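 active = inhibition above the mean inhibition of all tested compounds plus 3 SD, set per campaign, cut at about 52% in these data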
SRC3 inh: human NCOA3 inhibition. Q9Y6Q9. HEK293 GAL4-SRC3 luciferase reporter, luminescence. inhibition, % at 3.6 µM. actives 0.17% (n = 360,000). AID 588352;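 active = inhibition above a per-campaign cutoff, the mean of all compounds plus 3 SD, cut at about 60% in these data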;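 also: higher means less SRC3-driven luciferase light from the GAL4 reporter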
NCOA1 inh: inhibitors of human steroid receptor coactivator 1 (SRC1). actives 0.12% (n = 360,000). HEK293 GAL4-SRC1 luciferase reporter, luminescence. inhibition, % at 3.6 µM;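 active = inhibition above the campaign mean plus 3 SD, with each screening campaign given its own cutoff, cut at about 60% in these data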
Target sequence (Q15788 whole entry, looked up, the tested form may be a part): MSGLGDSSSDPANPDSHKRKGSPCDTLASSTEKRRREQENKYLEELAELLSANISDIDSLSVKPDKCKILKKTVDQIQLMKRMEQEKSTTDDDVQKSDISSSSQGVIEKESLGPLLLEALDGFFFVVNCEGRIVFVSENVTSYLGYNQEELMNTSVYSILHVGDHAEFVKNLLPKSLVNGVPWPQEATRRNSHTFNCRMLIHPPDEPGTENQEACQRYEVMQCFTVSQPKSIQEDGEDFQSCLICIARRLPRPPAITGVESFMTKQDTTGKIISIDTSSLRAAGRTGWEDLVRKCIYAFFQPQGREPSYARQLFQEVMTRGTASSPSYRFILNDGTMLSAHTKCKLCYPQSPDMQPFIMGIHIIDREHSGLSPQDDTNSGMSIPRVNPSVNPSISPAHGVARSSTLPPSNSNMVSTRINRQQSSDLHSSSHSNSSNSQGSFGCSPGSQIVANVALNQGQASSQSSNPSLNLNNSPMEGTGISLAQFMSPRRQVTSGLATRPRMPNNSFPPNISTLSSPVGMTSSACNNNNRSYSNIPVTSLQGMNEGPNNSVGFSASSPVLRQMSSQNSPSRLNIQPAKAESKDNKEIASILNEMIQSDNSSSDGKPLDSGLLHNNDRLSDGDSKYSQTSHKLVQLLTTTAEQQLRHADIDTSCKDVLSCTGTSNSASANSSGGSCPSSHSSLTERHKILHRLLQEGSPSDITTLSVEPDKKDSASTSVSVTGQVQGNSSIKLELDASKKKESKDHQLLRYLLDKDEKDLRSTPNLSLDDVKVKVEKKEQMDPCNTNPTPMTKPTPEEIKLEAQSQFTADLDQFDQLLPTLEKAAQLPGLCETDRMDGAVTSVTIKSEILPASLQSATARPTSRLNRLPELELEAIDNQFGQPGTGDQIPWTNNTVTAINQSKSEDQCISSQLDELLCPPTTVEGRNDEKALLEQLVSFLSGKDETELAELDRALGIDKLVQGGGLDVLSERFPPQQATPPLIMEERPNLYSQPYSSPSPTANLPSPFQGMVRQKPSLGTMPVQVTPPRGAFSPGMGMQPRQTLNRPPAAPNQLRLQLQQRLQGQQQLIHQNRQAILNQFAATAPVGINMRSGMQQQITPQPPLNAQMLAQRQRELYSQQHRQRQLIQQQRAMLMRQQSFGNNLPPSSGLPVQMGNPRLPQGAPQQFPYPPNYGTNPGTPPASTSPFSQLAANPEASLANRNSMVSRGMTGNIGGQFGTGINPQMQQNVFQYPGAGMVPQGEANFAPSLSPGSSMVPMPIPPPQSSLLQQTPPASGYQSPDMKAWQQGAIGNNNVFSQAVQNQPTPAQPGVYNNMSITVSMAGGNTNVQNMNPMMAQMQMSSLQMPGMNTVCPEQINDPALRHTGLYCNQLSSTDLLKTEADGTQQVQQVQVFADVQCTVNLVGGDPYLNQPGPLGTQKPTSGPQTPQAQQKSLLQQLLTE
Gli-Sufu block: antagonists of Gli-Sufu signaling; Sufu-KO-LIGHT fibroblasts, Gli luciferase reporter luminescence; inhibition, % at 5 µM; actives 0.74% (n = 340,000);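 active = inhibition above about 55%, limit read from the data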
Gal4-VP16 ctr: counter-screen for COUP-TFII antagonists: inhibitors of VP16. AID 687007. shares compounds with COUP-TFII inh. actives 25% (n = 2,500). HEK293 Gal4-VP16 luciferase reporter, luminescence. inhibition, % at 8.5 µM; in the data active = inhibition above about 13%
COUP-TFII conf: COUP-TFII (NR2F2) inhibition, confirmation assay. inhibition, % at 8.5 µM. AID 687008. shares compounds with COUP-TFII inh. actives 45% (n = 2,500). HEK293 NGFI-A luciferase reporter, luminescence;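 active = mean inhibition over three repeats above a set limit taken from the earlier primary screen, cut at about 38% in these data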
Large screens that a line does not name were inactive (follow-up assays come after a bar, where shown).

COc1ccc(NC(=O)C2Cc3c(-c4cccc(F)c4)ccnc3O2)cc1OC (stereo not drawn)	COUP-TFII inh 51.6 (no result: Gli-Sufu block) | Gal4-VP16 ctr inactive | COUP-TFII conf inactive
COc1cccc(S(=O)(=O)NCc2ccc(C(=O)Nc3ccc(Cl)c(Cl)c3)cc2)c1	COUP-TFII inh 64 | Gal4-VP16 ctr inactive | COUP-TFII conf inactive
CC(C)c1ccc(/C=N/Nc2ccc(C(=O)O)cc2)cc1	COUP-TFII inh 52 | Gal4-VP16 ctr inactive | COUP-TFII conf 37
CCc1ccc(CN2CCN(C(=O)c3cccc(OC)c3OC)CC2)cc1	COUP-TFII inh 53.6 | Gal4-VP16 ctr inactive | COUP-TFII conf 40.2
O=C(N[C@H](Cc1ccccc1)C(=O)N1CCCN(Cc2ccccc2F)CC1)[C@H]1O[C@@H](n2ccc(=O)[nH]c2=O)[C@H](O)[C@@H]1O	none (no result: LRH-1 inv ag, SRC3 inh, NCOA1 inh, Gli-Sufu block)
N/C(=N\OC(=O)c1cccc(F)c1)c1ccccn1	none
O=C(/C=C\Nc1ccccn1)c1ccccc1	none
O=C(Nc1ccn(Cc2ccccc2F)n1)c1ccc(COc2ccccc2Cl)cc1	COUP-TFII inh 61 | Gal4-VP16 ctr inactive | COUP-TFII conf inactive
COc1cccc(CNC(=O)C2CCC(CNS(=O)(=O)c3cccc4cccnc34)CC2)c1OC (stereo not drawn)	none (no result: LRH-1 inv ag, SRC3 inh, NCOA1 inh, Gli-Sufu block)
CCCCCCCCCCOC(=O)Cn1c(COc2ccccc2OC)[n+](C)c2ccccc21	COUP-TFII inh 44, Gli-Sufu block 85 | Gal4-VP16 ctr inactive | COUP-TFII conf inactive
O=C(Nc1ccccc1C(=O)NCC1CC1)c1cccs1	none (no result: LRH-1 inv ag, SRC3 inh, NCOA1 inh, Gli-Sufu block)
CN1C(=CC=C2C=C(I)C(=O)C(I)=C2)C(C)(C)c2ccccc21	none
COCC(C)n1c(C)cc(C(=O)CSc2nc(C)c(C)c(C)n2)c1C (stereo not drawn)	none
COc1ccccc1C(=O)N1CCN(C(=O)[C@H](CCc2ccccc2)NC(=O)[C@H]2O[C@@H](n3cnc4c(N)ncnc43)[C@H](O)[C@@H]2O)CC1	none (no result: LRH-1 inv ag, SRC3 inh, NCOA1 inh, Gli-Sufu block)
COC(=O)Cc1nnn2c1[C@@H](C)[C@@H](c1ccccc1Br)OC[C@@H]2c1ccccc1	none (no result: LRH-1 inv ag, SRC3 inh, NCOA1 inh, Gli-Sufu block)
O=C(Nc1ccccc1C(=O)O)c1cc(S(=O)(=O)N2CCCCC2)c(Cl)cc1Cl	COUP-TFII inh 40.2 | Gal4-VP16 ctr inactive | COUP-TFII conf inactive
Cc1ccc(CCNC(=O)C(C)n2nc(C)c3c(C)n(-c4ccccc4)nc3c2=O)cc1 (stereo not drawn)	none
O=C(C(=O)N1CCN(C(=O)C2CCC2)CC1)c1cccc(C(F)(F)F)c1	none (no result: LRH-1 inv ag, SRC3 inh, NCOA1 inh, Gli-Sufu block)
COc1ccc(NC(=O)/C(Cl)=C(/Cl)S(=O)(=O)Cc2ccccc2)cn1	COUP-TFII inh 65.8, NCOA2 inhibitor 69.3 | Gal4-VP16 ctr 38.7 | COUP-TFII conf 59.2
CCNC(=S)N1CCC(Cc2ccccc2)CC1	none
COc1ccc2[nH]c3c(NCc4ccco4)ncnc3c2c1	none (no result: LRH-1 inv ag, COUP-TFII inh, NCOA2 inhibitor, SRC3 inh, NCOA1 inh)
COc1ccc(OC)c(CCNC(=O)C(C)n2nc(C)c3c(C)n(-c4ccc(C)cc4)nc3c2=O)c1 (stereo not drawn)	COUP-TFII inh 73.5 | Gal4-VP16 ctr 17.8 | COUP-TFII conf 72.8
CC(C)(C)c1ccc(-c2nnc3sc(-c4ccccn4)nn23)cc1	COUP-TFII inh 41 | Gal4-VP16 ctr inactive | COUP-TFII conf 52
COc1cc(NC(=O)CNC(c2ccccc2)c2ccccc2)cc(OC)c1OC	none
CC1(C)CC(=O)N(CC(=O)N2CCN(c3ccc(F)cc3)CC2)c2ccccc2S1(=O)=O	none (no result: LRH-1 inv ag, SRC3 inh, NCOA1 inh, Gli-Sufu block)
Nc1[nH]n(-c2ccccc2)c(=O)c1N=Nc1ccc(F)cc1	none (no result: LRH-1 inv ag, SRC3 inh, NCOA1 inh, Gli-Sufu block)
COc1ccc(C(=O)N2CCN(C3CCC(c4ccccc4)CC3)CC2)cc1OC (stereo not drawn)	COUP-TFII inh 41.2 | Gal4-VP16 ctr inactive | COUP-TFII conf inactive
Cc1c(C(C)NC(=O)c2cc(COc3cccc4cnccc34)on2)cnn1C (stereo not drawn)	COUP-TFII inh 55.5 | Gal4-VP16 ctr inactive | COUP-TFII conf 41.8
CC(C)OP(=O)(O)C(C)NC(=O)OCc1ccccc1 (stereo not drawn)	none (no result: LRH-1 inv ag, SRC3 inh, NCOA1 inh, Gli-Sufu block)
O[C@@H](Cc1ccccc1)[C@@H](/C=C/c1ccccc1)N(Cc1ccccc1)Cc1ccccc1	none (no result: LRH-1 inv ag, SRC3 inh, NCOA1 inh, Gli-Sufu block)
Cc1cc(C)n(CCNC(=O)c2cc(COc3ccc4ncccc4c3)on2)n1	none
Cc1cc(C(=O)NC2CCCc3c2cnn3-c2ccc(C)c(C)c2)n(C)n1 (stereo not drawn)	COUP-TFII inh 65.6, Gli-Sufu block 81.2 | Gal4-VP16 ctr inactive | COUP-TFII conf 69.3
CCOc1ccc(C(=O)O/N=C(\N)c2ccccn2)cc1	COUP-TFII inh 81, NCOA2 inhibitor 65 | Gal4-VP16 ctr inactive | COUP-TFII conf inactive
O=C(NCc1cccnc1)C1CCC(c2ccc(Cl)cc2)CC1 (stereo not drawn)	COUP-TFII inh 41 | Gal4-VP16 ctr inactive | COUP-TFII conf 55
COc1ccc(C(=O)Nc2ccc(S(=O)(=O)N3CCc4ccccc43)cc2)cc1	COUP-TFII inh 59.1 | Gal4-VP16 ctr inactive | COUP-TFII conf 42.4
CC1Sc2ccc(S(=O)(=O)N3CCC(C(=O)Nc4ccc(Cl)cc4)CC3)cc2NC1=O (stereo not drawn)	COUP-TFII inh 65.8, Gli-Sufu block 69.2 | Gal4-VP16 ctr 16.1 | COUP-TFII conf 72.5
CCOC(=O)c1cnc2c(OC)cccc2c1N1CC(C)CC(C)C1 (stereo not drawn)	COUP-TFII inh 39.6 | Gal4-VP16 ctr inactive | COUP-TFII conf inactive
COC(=O)C1=C(C)N(C)C(=NCc2cccc(C(F)(F)F)c2)NC1c1cccc(Cl)c1 (stereo not drawn)	none (no result: LRH-1 inv ag, SRC3 inh, NCOA1 inh, Gli-Sufu block)
C=CCN1C(=O)c2n[nH]c(C(C)C)c2C1c1ccc2c(c1)OCO2 (stereo not drawn)	none (no result: LRH-1 inv ag, SRC3 inh, NCOA1 inh, Gli-Sufu block)
COc1cccc(CNC(=O)[C@H]2CCCN2C(=O)[C@H]2CCCN2C(=O)c2ccc(F)c(C(F)(F)F)c2)c1	none (no result: LRH-1 inv ag, SRC3 inh, NCOA1 inh, Gli-Sufu block)
CC1CCN(C(=O)c2ncn3c2C(=O)NC[C@@H]3C)CC1	none (no result: LRH-1 inv ag, SRC3 inh, NCOA1 inh, Gli-Sufu block)
CCOC(=O)c1ccc(Nc2ncnc3ccc(C)cc23)cc1	none
CSc1nc2nc3c(cc2c(=O)n1-c1ccccc1C)CCCC3	COUP-TFII inh 42 | Gal4-VP16 ctr inactive | COUP-TFII conf inactive
COc1ccc(C(=O)C2CCN(C(=S)NCCc3ccccc3)CC2)cc1	none
Cc1cc(C(=O)COC(=O)c2ccccc2NCCO)c(C)n1CC1CCCO1 (stereo not drawn)	COUP-TFII inh 43.9 | Gal4-VP16 ctr inactive | COUP-TFII conf inactive
CN(C)c1ccc(C(C[N+](=O)[O-])c2c(N)n(C)c(=O)n(C)c2=O)c(F)c1C#N (stereo not drawn)	none
Cc1ccc(C(=O)O/N=C(\N)c2ccccn2)cc1C	COUP-TFII inh 50 | Gal4-VP16 ctr inactive | COUP-TFII conf inactive
O=C1c2ccccc2/C(=C\c2ccc(O[C@@H]3CCCCO3)cc2)N1c1ccccc1	none (no result: LRH-1 inv ag, SRC3 inh, NCOA1 inh, Gli-Sufu block)
